# Test results as given in PubChem BioAssay (NCATS).
# Results filed as inconclusive are left out. Active and inactive are the calls of the source. Unless noted, calls come from the whole dose curve; as a rule, active = well fitted inhibition curve with a large enough effect; inconclusive = small, poorly fitted or top-dose-only effect; inactive = no such curve, though single readings can be large or run the other way.
# System: not listed separately
# Assay: S16 Schwann cell PMP22 intronic element beta-lactamase assay (AID 624044; calls by dose curve; note: nearly all actives have a fitted effect of over 15% in size;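 for ratio activity, negative = inhibition: 0% = DMSO and -100% = potassium clavulanate positive control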)
# Details: S16 rat Schwann cells, PMP22 element beta-lactamase FRET, 24 h; series mostly up to 38.3 µM; ratio activity, negative = inhibition: at the top concentration
# How it was run: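 Beta-lactamase reporter under a PMP22 intronic regulatory element in stable S16 rat Schwann cells; 24 h compound exposure. 460 nm blue signal normalized between DMSO (0%) and potassium clavulanate, with 535 nm FRET tracking viability; curves classed by r2 and response.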
# Potency is the fitted concentration of half-maximal effect.
SMILES,Potency,"ratio activity, negative = inhibition"
CC(=O)[C@]1(O)Cc2c(O)c3c(c(O)c2[C@@H](O[C@H]2C[C@H](N)[C@H](O)[C@H](C)O2)C1)C(=O)c1c(O)cccc1C3=O,0.398 µM (active),
C#C[C@]1(O)CC[C@H]2[C@@H]3CCc4cc(O)ccc4[C@H]3CC[C@@]21C,,3% (inactive)
CN(C)c1ccc(C(=C2C=CC(=[N+](C)C)C=C2)c2ccccc2)cc1,3.98 µM (active),
COc1cc(/C=C/C(=O)CC(=O)/C=C/c2ccc(O)c(OC)c2)ccc1O,,-4.72% (inactive)
COC(=O)C1=C(C)NC(C)=C(C(=O)OCC(C)C)C1c1ccccc1[N+](=O)[O-] (stereo not given),,-7.02% (inactive)

# Target: Glutaminase kidney isoform, mitochondrial (Homo sapiens) (UniProt O94925)
# Sequence (O94925 whole entry, looked up, canonical isoform): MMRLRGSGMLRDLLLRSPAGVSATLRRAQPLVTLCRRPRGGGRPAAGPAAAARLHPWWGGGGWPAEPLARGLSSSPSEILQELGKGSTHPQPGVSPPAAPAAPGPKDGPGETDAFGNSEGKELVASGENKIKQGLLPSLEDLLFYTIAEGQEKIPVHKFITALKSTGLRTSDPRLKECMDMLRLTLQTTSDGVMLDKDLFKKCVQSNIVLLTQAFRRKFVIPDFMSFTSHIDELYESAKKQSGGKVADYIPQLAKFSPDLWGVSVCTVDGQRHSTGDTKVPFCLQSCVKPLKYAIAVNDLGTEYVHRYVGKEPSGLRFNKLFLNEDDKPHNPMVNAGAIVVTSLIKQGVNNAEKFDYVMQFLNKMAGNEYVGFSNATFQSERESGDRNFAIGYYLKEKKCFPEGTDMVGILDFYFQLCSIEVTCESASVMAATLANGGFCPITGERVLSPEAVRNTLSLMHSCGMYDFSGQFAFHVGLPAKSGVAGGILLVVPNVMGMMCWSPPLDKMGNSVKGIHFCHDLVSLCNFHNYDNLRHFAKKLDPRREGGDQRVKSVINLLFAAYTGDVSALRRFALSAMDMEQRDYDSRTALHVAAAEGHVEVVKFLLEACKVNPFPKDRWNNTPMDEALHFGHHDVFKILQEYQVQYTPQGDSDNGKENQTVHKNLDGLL
# Assay: qHTS for Inhibitors of Glutaminase (GLS): LOPAC Validation (AID 624146); note: nearly all actives have a fitted effect of over 60% in size;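 for activity change, negative = inhibition: glutamate product detected by oxidase and peroxidase coupled Amplex red fluorescence gain; % is set by controls: 0 for no effect and ±100 for the full control effect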
# Details: glutaminase enzyme activity inhibition; series mostly up to 46.1 µM; activity change, negative = inhibition: at the top concentration
# How it was run: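 Human kidney-isoform GLS in 45 mM KH2PO4 pH 8.2, 0.02% Tween-20, with compound, started with 1mM L-Glutamine (added stock). Glutamate oxidase/HRP/Amplex red coupled fluorescence read at start and after 30 min at RT.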
SMILES,"activity change, negative = inhibition",Potency
N=C(N)SCCc1ccc(CCSC(=N)N)cc1,-21.4% (inactive),
CCCCCCCCCCCCCCCC(=O)NCC(COP(=O)([O-])OCC[N+](C)(C)C)OCC (stereo not given),-12.5% (inactive),
CN(C)CCCO[C@@H]1[C@H]2OC(C)(C)O[C@H]2O[C@@H]1[C@H](O)CO,-12.5% (inactive),
NC[C@H]1O[C@@H](n2cnc3c(N)ncnc32)[C@H](O)[C@@H]1O,-16.9% (inactive),
O=C1O/C(=C/Br)CCC1c1cccc2ccccc12 (stereo not given),26% (inactive),
NCCNC(=O)c1ncsc1-c1cccc(F)c1,-5.93% (inactive),
CCOC(=O)C1=C(C)NC(C)=C(C(=O)OCC)C1c1c(F)c(F)c(F)c(F)c1F,-44.4% (inactive),
NCCCS(=O)(=O)O,-17.9% (inactive),
O=c1[nH]c2cc(C(F)(F)F)ccc2n1-c1cc(C(F)(F)F)ccc1O,-3.88% (inactive),
CO/N=C(\C(=O)N[C@@H]1C(=O)N2C(C(=O)O)=C(COC(C)=O)CS[C@H]12)c1csc(N)n1,-13.5% (inactive),
NC[C@@H]1O[C@H](C23CC4CC(CC(C4)C2)C3)Cc2c1ccc(O)c2O,126% (inactive),
CC[C@@H](C)[C@H]1O[C@]2(CC[C@H]1C)C[C@@H]1C[C@@H](CC=C(C)[C@@H](O[C@H]3C[C@H](OC)[C@@H](O[C@H]4C[C@H](OC)[C@@H](O)[C@H](C)O4)[C@H](C)O3)[C@@H](C)C=CC=C3CO[C@@H]4[C@H](O)C(C)=C[C@@H](C(=O)O1)[C@]34O)O2,-8.39% (inactive),
NCCCCCCCCCCN,-0.592% (inactive),
O=S(=O)(c1cccc2c(I)cccc12)N1CCCNCC1,258% (inactive),
CCCCC#Cc1nc(NC)c2ncn([C@@H]3O[C@H](CO)[C@@H](O)[C@H]3O)c2n1,-25.8% (inactive),
O=C(c1ccc(OCCCc2cnc[nH]2)cc1)C1CC1,-26.2% (inactive),
C#C[C@]1(O)CC[C@H]2[C@@H]3CCC4=Cc5oncc5CC4(C)[C@H]3CCC21C (stereo not given in full),-16.3% (inactive),
O=C(c1ccc(Cl)cc1)N1CCN(c2ccc([N+](=O)[O-])c3ncccc23)CC1,-26.2% (inactive),
Cn1cc(C2=C(c3ccc(Cl)cc3Cl)C(=O)NC2=O)c2ccccc21,-31.5% (inactive),
Cn1c(=O)c2[nH]c(-c3ccccc3)nc2n(C)c1=O,-14.6% (inactive),
Nc1nc(Cl)nc2c1ncn2[C@@H]1O[C@H](COP(=O)(O)OP(=O)(O)OP(=O)(O)O)[C@@H](O)[C@H]1O,-10.7% (inactive),
CNc1ncnc2c1ncn2[C@@H]1O[C@H](CO)[C@@H](O)[C@H]1O,-14.3% (inactive),
CCCCCCCCCCCCCCCC(=O)OC(CC(=O)O)C[N+](C)(C)C (stereo not given),-14.1% (inactive),
c1ccc(-c2ccccn2)nc1,-8.12% (inactive),
NO,-15.6% (inactive),
O=[N+]([O-])c1ccc(CSc2ncnc3c2ncn3[C@@H]2O[C@H](CO)[C@@H](O)[C@H]2O)cc1,-10.4% (inactive),
C[C@@H](NC(=O)/C(C#N)=C/c1ccc(O)c(O)c1)c1ccccc1,,1 µM (active)
CN1C2CCC1CC(OC(=O)C(O)c1ccccc1)C2 (stereo not given),63.8% (inactive),
Cc1cc2c(cc1Cl)N(C(=O)Nc1ccc(Oc3cccnc3C)nc1)CC2,-5.17% (inactive),
NC(=O)C(=O)O,-15.7% (inactive),
